Screening data deposited in PubChem by National Center for Advancing Translational Sciences (NCATS).
The list is not random: actives were taken first. Their share in the collection is about 19%.
HT1080-NT tox: qHTS for induction of synthetic lethality in tumor cells producing 2HG: qHTS for the HT-1080-NT fibrosarcoma cell line | HT-1080-NT fibrosarcoma viability, CellTiter-Glo ATP luminescence, 48 h | Potency, µM (top dose mostly 46.1 µM), for inactives: top-dose activity, negative = less viability, actives largely listed as cytotoxic | 360,000 compounds, 1.6% hits;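 note: NT is the 2HG producing partner of a matched IDH1 knockdown line; potency is the fitted concentration of half-maximal effect; 0% = DMSO-treated cells and -100% = media-only wells without cells; nearly all actives have a fitted effect of over 55% in size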
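Luminescent CellTiter-Glo readout after 48 hours of compound exposure at 37 degrees C defined viability of HT-1080-NT cells. Activity was normalized to DMSO wells and cell-free media wells; concentration-response curves were fitted and assigned curve classes.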
TDP1 cell noCPT: qHTS for Inhibitors of human tyrosyl-DNA phosphodiesterase 1 (TDP1): qHTS in cells in absence of CPT | DT40 Tdp1-/- hTDP1 cells, no CPT, ATP luminescence, 48 h | Potency, µM (titrated, usually from 46.2 µM), inactives show at the top dose activity change, negative = growth inhibition, most hits filed as inhibitors | AID 686978, 2013 | 420,000 compounds, 15% hits; note: potency is the fitted concentration of half-maximal effect; nearly all actives have a fitted effect of over 55% in size
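Compound effects on proliferation are scored in DT40 Tdp1-/-;hTDP1 cells in the absence of CPT. ATP levels (CellTiter-Glo luminescence) are recorded after a ≥48 hr, 37 °C incubation.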
ELG1 repair inh: qHTS screen for small molecules that inhibit ELG1-dependent DNA repair in human embryonic kidney (HEK293T) cells expressing luciferase-tagged ELG1; Potency, µM (highest dose often 46.1 µM), for the others: top-dose activity change, negative = inhibition, actives largely listed as inhibitors; HEK293T ELG1-luciferase reporter, luminescence, 16 h; DNA damage induced by 5-fluorouridine; 330,000 compounds, 2.3% hits; note: potency is the fitted concentration of half-maximal effect; nearly all actives have a fitted effect of over 55% in size
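Overnight (16 hr) co-exposure of 2,000 cells/well to 5-fluorouridine and compound at 37 °C preceded detection. Luciferase was quantified via ONE-Glo luminescence; loss of signal denotes inhibition.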
HT1080 IDH1KD tx: qHTS for induction of synthetic lethality in tumor cells producing 2HG: qHTS for the HT-1080-IDH1KD cell line. 360,000 compounds, 2% hits. HT-1080 IDH1 knockdown viability, ATP luminescence, 48 h. AID 686971, 2013. Potency, µM (doses to about 46.1 µM), for inactives: at the top dose activity, negative = toxicity, hits mostly cytotoxic;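 note: potency is the fitted concentration of half-maximal effect; 0% = DMSO wells and -100% = cell-free medium wells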
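After a 2 h attachment period, IDH1KD HT-1080 cells took pin-transferred compound for 48 h at 37 °C; ATP-based luminescence after 10 min room-temperature reagent incubation reported viability.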
IL1B secr inh: qHTS for Inhibitors of Inflammasome Signaling: IL-1-beta AlphaLISA Primary Screen. THP-1 LPS/ATP IL-1B secretion, AlphaLISA, 16 h; hits give low values. activity change, % at 57.5 µM. 360,000 compounds, 4.7% hits; in the data active = activity change below about -50%; inconclusive = mostly about -30% to -49%
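THP-1 cells pretreated 1 hr with compounds (up to 57.5 uM final), then stimulated with LPS (250 ng/mL final) plus ATP (1.25 mM final); secreted IL-1B measured by AlphaLISA after 16 hr, decreased signal indicating inhibition.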
TDP1 cell CPT: qHTS for Inhibitors of human tyrosyl-DNA phosphodiesterase 1 (TDP1): qHTS in cells in presence of CPT | chicken DT40 Tdp1-/-;hTDP1 cells + 20 nM CPT, ATP luminescence, 48 h | Potency, µM (series often up to 46.2 µM), without a hit: at the top dose activity change, negative = growth inhibition, most hits filed as inhibitors | 420,000 compounds, 12% hits | AID 686979, 2013; note: potency is the fitted concentration of half-maximal effect; nearly all actives have a fitted effect of over 55% in size
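Chicken DT40 Tdp1-/- cells complemented with human TDP1, 400 cells/well, exposed to compounds plus 20 nM camptothecin for at least 48 h at 37 C; viability read as ATP content by CellTiter-Glo luminescence.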
* = called active by the depositor; ? = inconclusive; nt = no result shown; ! = a repeat was not active; [ ] = remark or other dose. Unless noted, calls come from the whole dose curve; as a rule, active = well fitted curve in the direction sought with a large enough effect; inconclusive = small, poorly fitted or top-dose-only effect, or another doubt; inactive = no such curve, though single readings can be large; an effect the other way counts as inactive or inconclusive. Unless noted, % is set by controls: 0 for no effect and ±100 for the full control effect.

SMILES | HT1080-NT tox | TDP1 cell noCPT | ELG1 repair inh | HT1080 IDH1KD tx | IL1B secr inh | TDP1 cell CPT
CC1(C)O[C@H]2[C@@H](O1)[C@@H](C(=O)Nc1ccc(F)c(F)c1)O[C@@H]1OC(C)(C)O[C@@H]12 | nt | -8% | nt | nt | nt | -2%
CCOC(=O)C1(CC2CC2)CCN(Cc2cc(Cl)c(O)c(OC)c2)CC1 | -2% | -29% | -6% | 0% | 13 | 6%
COc1ccc(C(=O)C2CCCN(Cc3ccc(C#CCCO)cc3)C2)cc1F (centres undefined) | -15% | ? | ? | -21% | -53* | ?
COc1cc([N+](=O)[O-])ccc1-c1ccc(/C=N/NC(=O)c2ccccc2O)o1 | nt | nt | 15µM* | nt | nt | nt
OCC1(CCCc2ccccc2)CCN(C2CCSCC2)CC1 | -3% | -23% | 7% | -3% | -70* | -17%
CCCCCCCCCCOC(=O)Cn1c(COc2ccccc2OC)[n+](C)c2ccccc21 | 15µM* | 1.3µM* | ? | 21µM* | -91* | 1µM*
CC(=O)N(C)c1cccc(-c2ccc3nnc(C)n3n2)c1 | -8% | -3% | ? | 1% | -4 | -20%
COc1ccc(NS(=O)(=O)c2cccc(C(=O)NNC(=O)c3ccc(NC(C)=O)cc3)c2)cc1 | 17% | 0% | 28% | 17% | -5 | 14%
O=S(=O)(c1ccc(Oc2ncnc3scc(-c4ccccc4)c23)cc1)N1CCOCC1 | -28% | 18µM* | ? | -14% | -10 | 23µM*
Cc1ccc2c3c(cccc13)-c1ccccc1C2=O | -3% | ? | ? | -21% | -20 | -29%
CCC(C(=O)NCCc1ccc(Cl)cc1)n1ccc2cc(S(=O)(=O)N3CCCCC3)ccc21 (centres undefined) | nt | ? | nt | nt | nt | 13µM*
CCCCCOc1ccc(C2c3c(oc4ccccc4c3=O)C(=O)N2c2nc(C)c(C)s2)cc1OCC (centres undefined) | nt | -23% | nt | nt | nt | -18%
O=C(NCC(=O)N1CCN(C/C=C/c2ccccc2)CC1)c1ccc(Br)cc1 | -1% | 8.2µM* | 21µM* | -5% | -1 | 16µM*
CCc1cccc(C)c1NC(=O)C1CCN(S(=O)(=O)Cc2ccccc2)CC1 | nt | 1% | nt | nt | nt | 5%
Cc1cccn2c(=O)nc(SCC(=O)NCc3ccc4c(c3)OCO4)nc12 | 13% | -1% | ? | 1% | 2 | 15%
O=C(COc1ccc(F)cc1Br)Nc1ccccc1N1CCOCC1 | 0% | ? | -29% | -17% | 3 | ?
COc1ccccc1-c1cc2nc(C)c(CCC(=O)NCCc3ccc(SC)cc3)c(C)n2n1 | nt | 21µM* | nt | nt | nt | ?
COc1ccc(C(O)c2ncc(-c3ccccc3)[nH]2)c(OC)c1 (centres undefined) | 5% | -17% | nt | 9% | -5 | -22%
Cn1c(-c2ccccc2)c(/C=N/NC(=O)c2cccnc2)c2ccccc21 | -6% | 23µM* | ? | ? | -28 | -19%
CCc1ccccc1N1C(=O)N(CC(=O)c2ccc(OC)cc2)c2ccccc2S1(=O)=O | nt | 0% | nt | nt | nt | 2%
Cn1c(=O)n(CCOc2ccccc2Cl)c2ccccc21 | -11% | 5.8µM* | ? | -19% | 0 | -3%
COc1ccccc1C1c2[nH]c3ccccc3c2C[C@H]2C(=O)N(C3CCN(Cc4ccccc4)CC3)CC(=O)N12 (some centres undefined) | ? | 9.2µM* | 23µM* | ? | -26 | ?
